For this experiment, the species on record is Homo sapiens. Briefly: To identify inhibition of the IFN signalling (Jak-Stat) pathway via expression of an eGFP reporter gene under the control of an IFN-stimulated response element (ISRE) containing MxA promoter. The format is functional. On the set-up: scale not given: direction of the effect not stated beside the values. The following applies: 30 µM. Background: Reporter assays use an easily measured gene product as a stand-in for the process of interest.
For `Cc1cnc(CN2CCCC(c3cc(C(N)=O)[nH]n3)C2)cn1` (centres undefined), the Percent Effect is 6.6%. On to `Cc1cnn(CC2CCCN2C(=O)c2cccnc2N(C)C)c1` (centres undefined), for which the Percent Effect was -17.9%. `CC(NC(=O)NCc1cccc(Cl)c1)(C(=O)O)c1ccco1` (centres undefined): the Percent Effect was -2.55%. In the case of `CC(C)c1nc(C2CCCN(C(=O)c3ccnc(N(C)C)c3)C2)no1` (centres undefined), the Percent Effect is 26.1%.

These data come from ChEMBL document CHEMBL3988442, “University of Dundee, Small-Polar-MMV Screening Library” (2021).
